Compound activity from PubChem.
Only some compounds are listed: those with a hit (about 2.1% of all), similar ones and a draw of the others.
YB-1 expr inh: YB-1 expression inhibition; U2OS, qRT-PCR YB-1 vs CDIP delta delta Cp, 16 h; stronger effect = higher value; zero = DMSO, each unit about twofold; delta delta Cp (YB-1 minus CDIP) (no concentration beside the values); actives 0.37% (n = 30,000);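 active = delta delta Cp rounded down to an integer at or above 3, about 3 SD of DMSO wells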;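 also: higher means less YB-1 transcript or more CDIP transcript relative to DMSO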
U2OS ROS induce: inducers of reactive oxygen species in cancer cells. ROS induction (% of piperlongumine), % at 10 µM. actives 2% (n = 46,000). U2OS ROS induction, H2DCF-DA fluorescence; in the data active = ROS induction above about 79%, passing the limit was not always enough; inconclusive = no clear call, values can overlap the other calls;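 also: 0% = DMSO vehicle median and 100% = reference compound median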
Starred values were filed as active, the others as inactive; ? = inconclusive; . = not tested or not shown.

SMILES	YB-1 expr inh	U2OS ROS induce
CCCC(C(N)=O)C1=NC2(CCCCC2)Cc2ccccc21 (stereo unspecified)	.	-11
C[C@H](CO)N1C[C@H](C)[C@H](CN(C)C(=O)NC2CCCCC2)Oc2ncc(/C=C/c3ccccc3)cc2C1=O	-0.64	109*
C[C@@H]1CN([C@@H](C)CO)C(=O)c2cccc(NC(=O)C3CC3)c2O[C@@H]1CN(C)Cc1ccc(Oc2ccccc2)cc1	0.53	11
COc1ccc([Si](C)(C)[C@@H]2[C@@H](CCO)O[C@]3(C(=O)N(Cc4ccc(N5CCC5=O)cc4)c4ccccc43)[C@H]2C)cc1	0.026	128*
COCCOC(=O)N1C(=O)[C@@]2(c3cc(C#Cc4ccc(OC)cc4)ccc31)[C@H](c1ccccc1OCCO)N1[C@H](c3ccccc3)[C@H](c3ccccc3)OC(=O)[C@H]1[C@@H]2C(N)=O	0.27	74
COC(=O)c1cc(S(=O)(=O)/C=C/c2ccccc2)c(Cl)cc1Cl	.	121*
O=C(CSc1nnnn1-c1ccccc1)Nc1cc(Cl)c(Cl)cc1Cl	.	-12
O=C(O)c1ccc(CNC(=O)c2ccc(NC(=O)c3ccco3)cc2)cc1	.	99*
CC(=O)c1cccc(NC(=O)CCN2C(=O)c3ccccc3S2(=O)=O)c1	.	-10
Cc1cccc(-n2ncc3c(Nc4ccc(-c5ccccc5)cc4)ncnc32)c1	.	4
C[C@@H]1CN([C@H](C)CO)C(=O)Cc2cc(NC(=O)Nc3ccccc3)ccc2O[C@@H]1CN(C)Cc1ccc(C(=O)Nc2ccccc2N)cc1	0.27	102*
Cc1cc(C)c(Cn2c(S(=O)(=O)Cc3ccccc3)nc3ccccc32)c(C)c1	.	-5
C=CC[C@@]12N=C(c3ccc(OCCCO)cc3)O[C@@H]1c1ccccc1CN(Cc1ccccc1)C2=O	-0.44	45
COCCOC(=O)N1C(=O)[C@@]2(c3cc(C#CCC(C(=O)OC)C(=O)OC)ccc31)[C@H](c1ccccc1OCCO)N1[C@H](c3ccccc3)[C@H](c3ccccc3)OC(=O)[C@H]1[C@@H]2C(N)=O	0.25	407*
O=C(NCc1ccc(-c2cccs2)s1)c1c(Cl)cccc1Cl	.	-1
C[C@@H]1CCCCO[C@H](CN(C)C(=O)CCCN(C)C)[C@@H](C)CN([C@H](C)CO)C(=O)c2cc(NS(=O)(=O)c3ccc(Cl)cc3)ccc2O1	0.13	99*
O=C1N(Cc2ccccc2)Cc2ccccc2[C@H]2OC(c3ccc(OCCCO)cc3)=N[C@@]12CCS(=O)(=O)c1ccccc1	0.13	243*
C=C1C(=O)O[C@@H]2[C@H]3O[C@]3(C)CCC=C(C)CC[C@@H]12	-0.063	101*
Clc1ccc(CSc2ncccn2)cc1	.	94*
CC1=CC(C)C(C(=O)O)C(C(=O)Nc2ccccc2)C1 (stereo unspecified)	.	-6
CC(=O)Nc1nonc1-c1nc2ccccc2n1Cc1ccccc1Br	.	12
C=CC[C@]12N=C(c3ccc(OCCCO)cc3)O[C@H]1c1ccccc1CN(CCS(=O)(=O)c1ccccc1)C2=O	0.35	13
COc1ccc(NC(=O)CC(=O)c2ccccc2)cc1	.	-12
O=C(OCc1ccc2nonc2c1)c1c2c(nc3ccccc13)CCCC2	.	18
COC(=O)c1cc(NC(=O)c2cccc(Cl)c2)cc(C(=O)OC)c1	.	-7
SMILES	YB-1 expr inh	U2OS ROS induce
C=CCN1C(=O)[C@@]2(O[C@@H](CCn3cc([C@H](O)c4ccccc4)nn3)[C@H]([Si](C)(C)c3ccc(OC)cc3)[C@H]2C)c2cc(N3CCOC3=O)ccc21	-0.098	63
Cc1ccccc1NC(=O)N(Cc1cccs1)C(=O)CC#N	.	-5
C[C@H](CO)N1C[C@H](C)[C@H](CN(C)Cc2ccc(-c3ccccc3)cc2)Oc2c(NC(=O)C3CC3)cccc2C1=O	0.034	18
COc1ccc(-n2c3c(cc(C(N)=O)c2=O)C(=O)CC(C)(C)C3)cc1	.	1
C=C1C(=O)O[C@H]2[C@H]1[C@@H](OC(=O)C(C)(O)CCl)C(OC(C)=O)/C(C(=O)OC)=C\CC[C@@]1(C)O[C@H]21 (stereo partly specified)	-0.17	69
CC(C)[C@@H]1C=C(C(=O)O)O[C@H](OCc2ccc(CO)cc2)C1	0.071	6
S=C(NC1CCCCC1)N(Cc1ccccc1)CC1CC=CCC1 (stereo unspecified)	.	39
C[C@@H]1CN([C@H](C)CO)C(=O)Cc2cc(NS(=O)(=O)c3ccccc3)ccc2O[C@H]1CN(C)C(=O)Nc1cccc2ccccc12	0.13	98*
CC(C)Oc1ccc(-c2nn(-c3ccccc3)cc2/C=C(\C#N)S(=O)(=O)c2ccccc2)cc1	.	-4
CC(C)OC(=O)CCN1C(=O)/C(=C/c2ccccc2)SC1=S	-0.09	36
O=C(N1CCCCC1)[C@]1(CCS(=O)(=O)c2ccccc2)N=C(c2ccc(OCCCO)cc2)O[C@@H]1c1ccccc1	-0.16	88*
Nc1ncnc2c1ncn2C1OC(CO)[C@H](O)[C@@H]1S (stereo partly specified)	0.24	0
Cc1ccc(NCC(=O)SCc2csc(Nc3ccccc3)n2)cc1	.	-12
C[C@H]1CN([C@@H](C)CO)C(=O)Cc2cc(NC(=O)Cc3ccccc3)ccc2O[C@H]1CN(C)Cc1ccc(Oc2ccccc2)cc1	-0.034	64
C[C@H](CO)N1C[C@H](C)[C@@H](CN(C)Cc2ccc(-c3ccccc3)cc2)Oc2c(NC(=O)C3CC3)cccc2C1=O	0.73	173*
C[C@H](CO)N1C[C@H](C)[C@@H](CN(C)Cc2ccc(-c3ccccc3)cc2)Oc2ccc(N(C)C)cc2C1=O	0.12	94*
S=C(c1nc2ccccc2[nH]1)N1CCOCC1	5.2*	-4
CCOC(=O)c1sc(SC)c2c1CCc1cnc(SC)nc1-2	0.33	-7
C=CCNC(=O)[C@@H]1[C@H]2C(=O)O[C@H](c3ccccc3)[C@H](c3ccccc3)N2[C@H](c2ccccc2OCCO)[C@@]12C(=O)Nc1ccc(C#CCNC(N)=O)cc12	0.075	11
Cc1cc(C)c2c(n1)sc1c(SCc3ccccc3)nc(C)nc12	.	-7
O=C(O)/C(=C/c1ccc2c(c1)OCO2)NC(=O)c1ccccc1Br	.	-12
C[C@@H]1CN([C@@H](C)CO)C(=O)c2cc(NC(=O)C3CCCCC3)ccc2O[C@@H]1CN(C)Cc1ccc(Oc2ccccc2)cc1	-0.68	10
O=C1/C(=C/c2ccc3ccccc3c2)COc2ccccc21	-0.22	103*
Cc1ccc(S(=O)(=O)N(C)C[C@H]2Oc3ccc(NC(=O)Nc4ccc(C(F)(F)F)cc4)cc3CC(=O)N([C@@H](C)CO)C[C@H]2C)cc1	0.4	36
CC(C(=O)Oc1cccc2cccnc12)N1C(=O)c2ccccc2C1=O (stereo unspecified)	.	-5
C[C@H]1CN([C@@H](C)CO)C(=O)Cc2cc(NS(=O)(=O)c3ccccc3)ccc2O[C@H]1CN(C)Cc1ccc(Oc2ccccc2)cc1	0.012	17
COC(=O)c1ccccc1NC(=O)COc1ccc(C)c(C)c1	.	0
O=C1O[C@@H](c2ccccc2)[C@@H](c2ccccc2)N2[C@@H](c3ccccc3OCCO)[C@]3(C(=O)Nc4ccccc43)[C@@H](C(=O)O)[C@H]12	-0.033	6
